# According to PubChem BioAssay AID1851 (National Center for Advancing Translational Sciences (NCATS), 2009):
# In all, about 16,000 compounds went through this assay and about 5,100 (32%) were called active. Inconclusive results (about 25%) are left out. Some of the results follow. Values without a mark were called inactive. Calls follow the shape of the dose curve; as a rule, active = well fitted curve in the direction sought with a large enough effect; inconclusive = small, poorly fitted or top-dose-only effect, or effect the other way; inactive = no such curve, though single readings can be large or run the other way.
# Target: Cytochrome P450 3A4 (Homo sapiens) (UniProt P08684)
# Experiment: Cytochrome panel assay with activity outcomes
# Conditions: recombinant CYP, pro-luciferin dealkylation, luminescence, p450-cyp3a4; series mostly up to 57.1 µM
# % is scaled to controls: 0 for no effect and ±100 for the full control effect.
# Sequence of Cytochrome P450 3A4 (Homo sapiens) (P08684 whole entry, looked up): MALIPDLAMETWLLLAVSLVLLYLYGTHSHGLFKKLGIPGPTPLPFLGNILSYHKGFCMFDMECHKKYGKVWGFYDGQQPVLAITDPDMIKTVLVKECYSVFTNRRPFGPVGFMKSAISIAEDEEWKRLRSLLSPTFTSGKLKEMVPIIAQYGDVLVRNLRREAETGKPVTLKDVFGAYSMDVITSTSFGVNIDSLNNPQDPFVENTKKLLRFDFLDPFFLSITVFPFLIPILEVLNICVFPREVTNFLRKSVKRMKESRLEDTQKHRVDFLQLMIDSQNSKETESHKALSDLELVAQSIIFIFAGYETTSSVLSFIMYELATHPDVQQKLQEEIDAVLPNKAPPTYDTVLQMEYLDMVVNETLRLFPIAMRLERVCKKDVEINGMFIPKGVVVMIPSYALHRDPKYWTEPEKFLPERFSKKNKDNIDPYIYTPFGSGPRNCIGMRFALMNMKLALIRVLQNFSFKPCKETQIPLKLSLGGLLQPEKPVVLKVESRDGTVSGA
Structure (SMILES),AC50,"activity, negative = inhibition"
COc1ccc(C(=O)NC(CO)c2nnc(SCc3ccc(Cl)c(Cl)c3)n2C)cc1 (stereo not given),–,-5.47% [at 2.29 µM]
C/C(=C\C(=O)c1ccc(Br)cc1)NCc1ccc2c(c1)OCO2,2.51 µM (active),–
CN(C)c1ccc(-c2ccc3ncnc(N(C)C)c3c2)cc1,6.31 µM (active),–
COCCNc1ncnc2ccc(-c3ccccc3OC)cc12,15.8 µM (active),–
Cc1noc(C)c1-c1ccc2ncnc(NCc3cccnc3)c2c1,2.51 µM (active),–
Clc1ccc2c(NCCNC3CCCCC3)ccnc2c1,–,-5.83% [at 11.4 µM]
O=C1CC(c2cccs2)c2cc3c(cc2N1)OCO3 (stereo not given),7.08 µM (active),–
O=C(Nc1cc2ccccc2oc1=O)C1CCCCC1,–,10.7% [at 2.29 µM]
CCN1C(=O)[C@H]2[C@H]3[C@H](O)[C@H](O)C/C(=N/NC(=O)OCc4ccccc4)[C@@H]3CC[C@@H]2C1=O,–,-8.99% [at 11.4 µM]
CCCc1cc2c(cc1NC(=O)c1ccc(Br)cc1)OCO2,1.12 µM (active),–
CN(C)c1ccc(-c2cncnc2NCc2cccnc2)cc1,0.631 µM (active),–
N#Cc1ccccc1NC(=O)Nc1cccs1,inactive,–
Cc1nc2cncnc2n(Cc2ccccc2)c1=O,inactive,–
COc1ccc(-c2cc(C(F)F)nc(-n3nc(C)cc3C)n2)cc1,10 µM (active),–
CCCN1CCN(CCCNC(=O)Cn2nc(-c3ccc(C)cc3)ccc2=O)CC1,inactive,–
Cc1ccccc1-c1ccc2ncnc(NCc3cccs3)c2c1,3.98 µM (active),–
CCS(=O)(=O)c1ccc(O)c(NC(=O)Nc2ccccc2)c1,inactive,–
CCOc1ccc(NC(=O)Cn2nnc(C(=O)NCc3ccccc3OC)c2N)cc1,11.2 µM (active),–
CC1(C)CCC(C)(C)c2cc(C(=O)Nc3ccc(C(=O)O)cc3)ccc21,inactive,–
Cc1cc(C=O)c(C)n1-c1ccc(N2CCCCC2)c([N+](=O)[O-])c1,inactive,–

Structure (SMILES),AC50,"activity, negative = inhibition"
C[N+]1(C)CCC(=C(c2ccccc2)c2ccccc2)CC1,inactive,–
COc1ccccc1CNc1ncncc1-c1ccccc1C(F)(F)F,0.0794 µM (active),–
O=C(O)CCNc1ncnc2nc[nH]c12,–,-0.12% [at 11.4 µM]
CC[C@H]1CN(C)[C@H]2Cc3c([nH]c4ccccc34)C(=O)C[C@H]1[C@H]2C(=O)OC,–,-21.4% [at 11.4 µM]
CCn1c(CCCc2nc3c([nH]2)c(=O)n(C)c(=O)n3C)nc2c1c(=O)n(C)c(=O)n2C,–,-26.8% [at 11.4 µM]
NC(=O)c1csc(-c2ccc(CO)o2)n1,–,-8.17% [at 11.4 µM]
COc1ccc(C)cc1NC(=O)CN1CCN(S(=O)(=O)c2ccc(F)cc2)CC1,7.94 µM (active),–
C=CCN(CC=C)C(=S)Nc1ccccc1,–,-16.5% [at 2.29 µM]
Cc1n[nH]c(C)c1S(=O)(=O)N1CCC(C(=O)O)CC1,–,3.15% [at 11.4 µM]
NS(=O)(=O)c1cc(C(=O)O)cc(N2CCCC2)c1Oc1ccccc1,inactive,–
CC(C)NC(=O)c1ccc(-c2cccc(C(F)(F)F)c2)o1,inactive,–
COc1ccc(NC(=O)N2CCCC3(CCN(C(=O)c4cccn4C)CC3)C2)cc1,25.1 µM (active),–
Cc1ccc(Nc2c([N+](=O)[O-])ccc3c2=NC2(CCCCC2)N=3)cc1,7.08 µM (active),–
CCCCOc1ccc(/C=C/C(=O)NCCc2nc3ccccc3[nH]2)cc1,12.6 µM (active),–
CC(=O)OC[C@@H]1O[C@H](C/C=N\O[C@@H]2O[C@H](COC(C)=O)[C@@H](OC(C)=O)[C@H](OC(C)=O)[C@H]2OC(C)=O)C=C[C@@H]1OC(C)=O,–,-25.4% [at 11.4 µM]
COc1ccccc1C(=O)NCCn1cc(SCC(=O)Nc2nnc(C)s2)c2ccccc21,6.31 µM (active),–
O=c1c2ccccc2nnn1CSc1nnc(COc2ccc(Cl)cc2)n1Cc1ccco1,12.6 µM (active),–
CO[C@@H]1COC(=O)[C@H](COCc2ccccc2)NC(=O)C/C=C\[C@@H](C)[C@H](OC)COC(=O)[C@H](COCc2ccccc2)NC(=O)C/C=C\[C@H]1C,–,-6.81% [at 11.4 µM]
O=C(NNC(=S)Nc1ccccc1)C1CC1,inactive,–
COC(=O)c1cc2n(n1)CCN(Cc1ccccc1F)C2=O,–,17.9% [at 2.29 µM]

Structure (SMILES),AC50,"activity, negative = inhibition"
CC(C)(CO)[C@H](O)C(=O)NCCCO,–,-2.39% [at 25.6 µM]
Cc1cnc(CNc2nc(-c3cccnc3)nc3ccccc23)cn1,3.98 µM (active),–
COc1ccc(Cc2nnc(NC(=O)CSc3ccc(C)cc3)s2)cc1OC,8.91 µM (active),–
C[C@H]1NC(=O)NC1=O,inactive,–
CCCc1cc2c(n1Cc1cc(F)cc(F)c1)C(C)C1CN(C(=O)c3ccccc3)C(C)(C(=O)OC)C21 (stereo not given),3.16 µM (active),–
COc1ccccc1-n1c(SCC(=O)Nc2ccccc2F)nc2[nH]ncc2c1=O,14.1 µM (active),–
CCNc1ncc2nc(-c3ccc(Cl)cc3)c(=O)n(Cc3cccc(OC)c3)c2n1,inactive,–
Clc1ccc(-c2nnc(CCc3ccccc3)o2)c(Cl)c1,–,0.747% [at 2.29 µM]
C=C(CC1([C@@H](NP(=O)(c2ccccc2)c2ccccc2)[C@H]2C[C@@H]2CCCC)CC1)c1ccccc1,1.58 µM (active),–
CCc1nnc(NS(=O)(=O)c2ccc(N=Cc3c(C)[nH]n(-c4ccc(C)cc4)c3=O)cc2)s1,22.4 µM (active),–
C[N+]1(CC(=O)OCCCc2ccccc2)CCOCC1,inactive,–
C=CCc1ccccc1OC[C@H](O)CNC(C)C,inactive,–
CC(C)[C@H]1C(=O)C(C(N)=O)=C(O)[C@]2(O)C(=O)C3=C(O)c4c(O)ccc(N(C)C)c4C[C@H]3C[C@@H]12,inactive,–
Cc1ccc(-c2nc3ncccn3c2NC(=O)C2CC2)cc1,inactive,–
COC(=O)c1ccccc1OCC(=O)N1CCN(c2ccc(Cl)cc2)CC1,15.8 µM (active),–
O=C(CN(Cc1ccco1)C(=O)c1cccc(Cl)c1)Nc1c(Cl)cc(Cl)cc1Cl,11.2 µM (active),–
CN(CC(=O)O)Cc1c(O)c(Cl)cc(Cl)c1Cl,–,-14.8% [at 11.4 µM]
COc1ccc(S(=O)(=O)N(CCc2ccccc2)CC(=O)N2CCOCC2)cc1,7.08 µM (active),–
CCCCCCCC/C=C\CCCCCCCC(=O)NCCc1ccc(O)c(O)c1,3.16 µM (active),–
CN(C)[C@H]1C(=O)C(C(=O)NCN2CCCC2)=C(O)[C@]2(O)C(=O)C3=C(O)c4c(O)cccc4[C@](C)(O)[C@H]3C[C@H]12,–,-6.5% [at 11.4 µM]
